Assay outcomes as filed in PubChem.
EWS-Fli inh: EWS/Fli-driven NR0B1 reporter inhibitors, primary screen, A673 cells, NR0B1 luciferase, luminescence, MLPCN library | viability-normalised | actives 0.67% (n = 350,000) | inhibition, % at 12.6 µM;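 active = mean inhibition of at least 50% after viability correction, with every replicate also passing that limit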;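 note: firefly luciferase signal divided by Alamar Blue viability fluorescence both relative to DMSO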
MITF TRPM1 inh: inhibitors of MITF-dependent TRPM1 promoter reporter, primary screen, cell-based, SK-MEL-5, single point, luciferase | SK-MEL-5 TRPM1 promoter luciferase, 24 h | inhibition, % at 12.5 µM | actives 0.83% (n = 330,000) | AID 488899, 2010;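 active = mean inhibition across replicates of 60% or more, whatever share of single replicates reaches that level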
esBAF inh: Bmi1 luciferase reporter increase in mESCs, primary screen, esBAF inhibitor project, mouse ES cells, Bmi1 luciferase knock-in, single point; 24 h; 100% = twice the neutral-well signal; reporter increase, % at 12.5 µM; actives 2% (n = 350,000); AID 602393, 2012; in the data active = activation above about 40%;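 note: 0% = median of the plate's neutral control wells and 100% = double that signal; a rise in the Bmi1 reporter signal indicates esBAF inhibition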
MITF act: activators of MITF-driven TRPM1 promoter reporter, primary screen, cell-based, SK-MEL-5, luciferase, single point; SK-MEL-5 TRPM1-promoter luciferase, 24 h; % of positive control, neutral wells = 0; activation, % at 12.5 µM; actives 0.75% (n = 300,000);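 active = mean activation of at least 80% with every replicate also reaching 80%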;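 note: 0% = neutral control wells and 100% = parthenolide positive control wells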
Wnt bcat act: Wnt/beta-catenin pathway activators, primary screen, cell-based, plate reader, single point; activation, % at 9.35 µM; Wnt/beta-catenin reporter cell assay, activator; AID 743398, 2014; actives 1.2% (n = 300,000); in the data active = activation above about 30%, passing the limit was not always enough;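 note: 0% = neutral control wells and 100% = positive control wells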
PAX8 reporter: inhibitors of PAX8-driven TPO luciferase reporter, primary screen, RMG-I cells, single concentration; actives 1.2% (n = 360,000); inhibition, % at 12.6 µM; AID 652154, 2013; SteadyGlo, 24 h;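 active = mean replicate inhibition at least 60% with every replicate also reaching 60%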;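 note: luciferase light reporting Pax8 driven TPO promoter activity; plate controls were median of neutral control wells for no effect and mitoxantrone controls for full effect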
* hit, by the source's call; u = inconclusive; x = not tested or not shown; ! = repeats disagree. The list is not random: actives were taken first. Their share in the collection is about 4%.

SMILES | EWS-Fli inh | MITF TRPM1 inh | esBAF inh | MITF act | Wnt bcat act | PAX8 reporter
FC(F)(F)c1cnc(NNC(=S)Nc2ccc(Cl)cc2)c(Cl)c1 | x | 50 | x | -48 | x | 76*
CC(C)(C)S(=O)N1Cc2cc(C(=O)NCc3ccc4c(c3)OCO4)nc(-c3cccc(-c4cccc(F)c4)c3)c2[C@@H]1CCO (stereo partly specified) | 8 | x | x | x | x | 40
CC(=O)Nc1cc(-c2cccc(C(=O)NCCN(C)C)c2)cn2c(-c3cccc(C(F)(F)F)c3)cnc12 | 55* | x | -85 | x | -24 | 106*
C[C@H]1CCCCO[C@@H](CN(C)Cc2ccccc2)[C@@H](C)CN([C@@H](C)CO)C(=O)c2cc(NC(=O)Nc3ccc(C(F)(F)F)cc3)ccc2O1 | 24 | x | -8 | x | x | 108*
CC(C)NC(=O)N1CC2(C1)[C@@H](c1ccccc1)[C@@H](CO)N2C(=O)C1CCCC1 | 8 | x | x | x | x | -4
Cc1oc(C(C)(C)C)cc1C(=O)Nc1ccc(C(=O)O)cc1 | x | -66 | 76* | 68 | x | x
CN1CCN(C(=O)[C@@H]2[C@@H](CO)[C@@H]3Cn4c(ccc(-c5cncnc5)c4=O)[C@@H]3N2CC2CC2)CC1 | 4 | x | 0 | x | x | x
Cc1ccc(/C(N)=N/OC(=O)CCc2ccccc2)cc1 | -85 | -48 | 60* | 50 | 10 | x
CC(=O)Nc1ccc2nc(NC(=O)COc3ccccc3Cl)sc2c1 | -65 | -84 | 60* | 89* | 10 | -118
COc1ccc(NC(=O)Nc2ccc3c(c2)CC(=O)N([C@H](C)CO)C[C@@H](C)[C@@H](CN(C)Cc2ccc(C(=O)O)cc2)O3)cc1 | -9 | x | 7 | x | x | x
C=C[C@H](COC(C)=O)N(Cc1ccc(OC(C)=O)c(OC)c1)S(=O)(=O)c1ccc(Br)cc1 | -16 | x | x | x | x | -5
Cc1ccc(-c2ccc(C(=O)O)c(C)n2)cc1 | 7 | 10 | -5 | -8 | -3 | 29
COc1ccc(C#Cc2ccc3c(c2)O[C@@H](CN(C)C(=O)Nc2cccc(OC)c2)[C@@H](C)CN([C@H](C)CO)S3(=O)=O)cc1 | 7 | x | 5 | x | x | x
COc1ccc(/C=C2\CCc3ccccc3C2=O)cc1OC | x | -34 | 40 | 29 | x | x
COc1cccc(N(C(=O)Cc2cccs2)C(C(=O)NC2CCCC2)c2ccncc2)c1 (stereo unspecified) | 4 | -15 | 52* | 13 | 7 | 1
CCc1nc2ccc(C(=O)NCCc3ccco3)cc2nc1CC | x | -83 | 53* | 87* | x | x
Clc1ccc(-c2ccn[nH]2)cc1 | -27 | -8 | x | 6 | 11 | -21
O=C(N/N=C\c1cc(Br)cs1)c1ccncc1 | -4 | -2 | -3 | x | -2 | 0
C[C@@H]1CN([C@H](C)CO)C(=O)c2cc(NC(=O)Nc3ccccc3)ccc2O[C@H]1CN(C)Cc1ccc(Oc2ccccc2)cc1 | 22 | x | -1 | x | x | 5
CCOC(=O)c1ccc(-c2ccc3c(c2)CCC3)nc1C | -104 | -77 | 38 | 76 | 38* | -234
O=C(c1ccco1)N1CCN(c2ccc(N3CCCCC3)nn2)CC1 | -83 | -95 | u | 99* | 31* | -173
O=C(c1ccccc1)c1cnc(-c2ccc(Cl)cc2)s1 | x | -10 | 39 | x | 40* | -214
CC(=O)Nc1c(C(=O)Nc2ccc3c(c2)OCO3)oc2ccccc12 | x | -81 | u | 79 | u | -162
Cc1nc([N+](=O)[O-])c(Br)n1Cc1ccc(Cl)c(Cl)c1 | 54* | 23 | -70 | -24 | 3 | 23
COc1ccccc1Cc1c(-c2ccc(C)cc2)nc2ccc(Cl)cn12 | -85 | x | 63* | x | 24 | -138
SMILES | EWS-Fli inh | MITF TRPM1 inh | esBAF inh | MITF act | Wnt bcat act | PAX8 reporter
ON=C1c2ccccc2-c2ccccc21 | -6 | -3 | 6 | 3 | 1 | -24
COc1cc2c(c(OC)c1OC)-c1ccc(OC)c(=O)cc1C(NC(=O)c1ccccc1)CC2 (stereo unspecified) | u | 33 | x | x | -23 | 70*
Cc1oc(-c2cccc(Cl)c2)nc1CN1CCC(C(=O)NCCCN2CC(C)CC(C)C2)CC1 (stereo unspecified) | x | 96* | -3 | -96 | x | x
COc1ccc(S(=O)(=O)Nc2ccc3c(c2)C(=O)N([C@H](C)CO)C[C@@H](C)[C@@H](CN(C)S(=O)(=O)c2ccc(F)cc2)OCCCC[C@H](C)O3)cc1 | -8 | x | 11 | x | x | 22
Cc1nc(NC(=O)c2cc3ccccc3o2)ccc1Br | x | -65 | 69* | 63 | 14 | -61
C[C@@H]1CN([C@@H](C)CO)C(=O)Cc2cc(NS(=O)(=O)c3ccccc3)ccc2O[C@H]1CN(C)Cc1ccc2c(c1)OCO2 | 10 | x | 0 | x | x | 27
N#CC1=C(c2ccccc2)/C(=C/c2ccccc2)OC1=O | x | 92* | x | -92 | x | x
Cc1noc(C)c1NC(=O)Nc1ccc2c(c1)C(=O)N([C@H](C)CO)C[C@H](C)[C@@H](CN(C)S(=O)(=O)c1ccccc1)OCCCC[C@@H](C)O2 | -2 | x | 4 | x | x | -9
NNc1nc(-c2ccccc2Cl)nc2sc3c(c12)CCCC3 | x | -46 | x | 50 | 46* | -86
Cc1ccc(-c2csc(NC(=O)c3cc([N+](=O)[O-])ccc3N3CCOCC3)n2)cc1 | -2 | 3 | 5 | -3 | 1 | 2
COc1ccc(C(=O)Nc2ccc3c(c2)C(=O)N(C)C[C@@H](OC)[C@H](C)CN(C(C)=O)[C@H](C)CO3)cc1 | -1 | x | -3 | x | x | x
CCN(CC)CCN1C(=O)c2cccc3cc(N)cc(c23)C1=O | 19 | 8 | -15 | -11 | -2 | -13
CC(C)CC(=O)/C(=C/c1ccc(N(C)C)cc1)n1cncn1 | -1 | 11 | -3 | -8 | 1 | -6
COc1ccc(C2N=C(c3ccccc3)NC(c3ccccc3)=N2)cc1 | x | 5 | -2 | -6 | x | x
COc1ccc2c(c1)CCc1c(C(=O)NC3CCCCC3)noc1-2 | x | -87 | -5 | 91* | x | x
CCOC(=O)c1c[nH]n(-c2ccc(C)cc2)c1=O | -23 | -13 | 52* | 15 | 5 | -11
COc1ccc(-c2cc(-c3nc4ccccn4c3NCc3ccccc3)ccc2OC)cc1 | 76* | 85* | -25 | -85 | 11 | 102*
C[C@@H]1CN([C@H](C)CO)C(=O)c2cccc(NS(C)(=O)=O)c2O[C@H]1CN(C)C | 4 | x | 2 | x | x | -19
